Assay [1] is described as follows: CEETOX_H295R_ESTRADIOL: CeeTox H295R High-throughput Steroidogenesis Assay for Estradiol (AID 2283440).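 Note: estradiol secreted into medium quantified by LC-MS/MS after dansyl derivatisation.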 The note with it: actives raise or lower the signal. The essentials: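 H295R cells pre-stimulated 48 h with 10 uM forskolin, then exposed 48 h to chemical in 0.1% DMSO. Medium estradiol quantified by MTBE extraction, dansyl derivatisation and HPLC-MS/MS; bidirectional fit versus DMSO; MTT viability required >/=70%.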

Assay [2] can be described thus: CEETOX_H295R_ESTRONE: CeeTox H295R High-throughput Steroidogenesis Assay for Estrone (AID 2283441).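 For AC50: human adrenal H295R cells prestimulated with forskolin for two days.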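 Note: estrone secreted into medium measured by LC-MS/MS after dansyl derivatization.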 The settings on record: actives raise or lower the signal. Put shortly:
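H295R cells; 48 h forskolin (10 uM) prestimulation; 48 h compound exposure, 0.1% DMSO final. Medium estrone: MTBE extraction, dansyl derivatization, HPLC-MS/MS. Bidirectional fit vs DMSO.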

Assay [3] can be described thus: CEETOX_H295R_PROG: CeeTox H295R High-throughput Steroidogenesis Assay for Progesterone (PROG) (AID 2283442).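 For AC50: human H295R adrenal cells primed with 10 µM forskolin before dosing.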 The settings on record: actives raise or lower the signal. The essentials: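 H295R adrenal cells prestimulated 48 h with 10 uM forskolin, then exposed 48 h to test chemical in 0.1% DMSO. Progesterone in medium quantified by HPLC-MS/MS after MTBE extraction; viability checked by MTT in same wells.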

Assay [4] can be described thus: CEETOX_H295R_TESTO: CeeTox H295R High-throughput Steroidogenesis Assay for Testosterone (TESTO) (AID 2283457). The settings on record: actives raise or lower the signal. Put shortly:
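H295R adrenal cells, passage ≤10, exposed to chemicals for 48 h. Testosterone in medium measured by MTBE extraction and HPLC-MS/MS against a 7-point standard curve. Bidirectional fit versus DMSO; MTT viability checked in the same wells.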

Read-out in assay [5]: Tumor necrosis factor receptor superfamily member 6 (Homo sapiens) (UniProt P25445)
Description: LTEA_HepaRG_FAS: Life Technologies and Expression Analysis (LTEA) Assay for Fas cell surface death receptor (FAS) using HepaRG (AID 2283447). The settings on record: mRNA level, 48 h; actives raise or lower the signal. The essentials:
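FAS transcript level was measured by TaqMan qRT-PCR against three housekeeping genes after 48 h chemical exposure. Cells were HepaRG, 0.5% DMSO vehicle, with a top concentration of 100 uM and half-log dilutions over eight points, in duplicate.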

Read-out in assay [6]: Cyclin D2 (CCND2), CCND2 (gene 894)
Description: LTEA_HepaRG_CCND2: Life Technologies and Expression Analysis (LTEA) Assay for Cyclin D2 (CCND2) using HepaRG (AID 2283449). The settings on record: mRNA level, 48 h; actives raise or lower the signal. Put shortly:
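Read-out is CCND2 mRNA level measured by qRT-PCR in human HepaRG liver cells and normalised to three housekeeping genes. Chemicals were applied for 48 h at up to 100 uM, with gain or loss fitted relative to 0.5% DMSO.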

Read-out in assay [7]: Cyclin Dependent Kinase Inhibitor 1A (CDKN1A), CDKN1A (gene 1026)
Put plainly: LTEA_HepaRG_CDKN1A: Life Technologies and Expression Analysis (LTEA) Assay for Cyclin Dependent Kinase Inhibitor 1A (CDKN1A) using HepaRG (AID 2283450). The note with it: mRNA level, 48 h; actives raise or lower the signal. Put shortly:
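Differentiated HepaRG cells in serum-free induction medium, exposed 48 h in duplicate to eight half-log concentrations up to 100 uM in 0.5% DMSO. mRNA measured by TaqMan qRT-PCR, normalized to ACTB, GAPDH, POLR2A; bidirectional fit versus DMSO.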

Read-out in assay [8]: Cyclin D1 (CCND1), CCND1 (gene 595)
Description: LTEA_HepaRG_CCND1: Life Technologies and Expression Analysis (LTEA) Assay for Cyclin D1 (CCND1) using HepaRG (AID 2283451).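 For AC50: TaqMan qRT-PCR transcript level normalised to ACTB GAPDH and POLR2A housekeeping genes.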 The settings on record: mRNA level, 48 h; actives raise or lower the signal. The essentials: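 Differentiated HepaRG cells exposed 48 h in serum-free induction medium to eight half-log concentrations from 100 uM top, 0.5% DMSO, duplicates. CCND1 mRNA measured by Fluidigm TaqMan qRT-PCR, normalised to ACTB, GAPDH, POLR2A; bidirectional fit.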

Read-out in assay [9]: catalase (CAT), CAT (gene 847)
Description: LTEA_HepaRG_CAT: Life Technologies and Expression Analysis (LTEA) Assay for catalase (CAT) using HepaRG (AID 2283452). The settings on record: mRNA level, 48 h; actives raise or lower the signal. Put shortly:
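Expression of CAT was quantified by TaqMan qRT-PCR with ACTB/GAPDH/POLR2A normalization after 48 h chemical exposure of HepaRG. Eight-point half-log series, top 100 uM, in 0.5% DMSO; gain or loss fitted against vehicle.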

Read-out in assay [10]: flavin-containing dimethylaniline monooxygenases 3 (FMO3), FMO3 (gene 2328)
Description: LTEA_HepaRG_FMO3: Life Technologies and Expression Analysis (LTEA) Assay for flavin-containing dimethylaniline monooxygenases 3 (FMO3) using HepaRG (AID 2283453). The settings on record: mRNA level, 48 h; actives raise or lower the signal. Put shortly:
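HepaRG, 48 h exposure, 8-pt half-log series from 100 uM, 0.5% DMSO vehicle, duplicates; FMO3 transcript by Fluidigm TaqMan qRT-PCR, housekeeping-normalized; gain/loss fit vs DMSO.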

Read-out in assay [11]: CFLAR gene, CFLAR (gene 8837)
Description: LTEA_HepaRG_CFLAR: Life Technologies and Expression Analysis (LTEA) Assay for CFLAR gene using HepaRG (AID 2283455). The note with it: mRNA level, 48 h; actives raise or lower the signal. The essentials:
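HepaRG, 48 h exposure, 8-pt conc-response (100 uM top, half-log), 0.5% DMSO vehicle, duplicates. CFLAR expression by qRT-PCR; ACTB/GAPDH/POLR2A normalization; gain or loss fit vs DMSO baseline.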

Read-out in assay [12]: Forkhead box O1 (FOXO1), FOXO1 (gene 2308)
Description: LTEA_HepaRG_FOXO1: Life Technologies and Expression Analysis (LTEA) Assay for Forkhead box O1 (FOXO1) using HepaRG (AID 2283456). The note with it: mRNA level, 48 h; actives raise or lower the signal. The essentials: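 Readout is FOXO1 transcript level by multiplexed qRT-PCR against three housekeeping genes, curve-fitted in both directions relative to 0.5% DMSO vehicle. Human HepaRG cultures received chemicals for 48 h, up to 100 uM in half-log steps.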

Read-out in assay [13]: growth arrest and DNA damage 45 (GADD45A), GADD45A (gene 1647)
Put plainly: LTEA_HepaRG_GADD45A: Life Technologies and Expression Analysis (LTEA) Assay for growth arrest and DNA damage 45 (GADD45A) using HepaRG (AID 2283458). The note with it: mRNA level, 48 h; actives raise or lower the signal. The essentials: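 Differentiated HepaRG cells were exposed in duplicate for 48 h in serum-free induction medium to 8-point half-log concentrations up to 100 uM in 0.5% DMSO. GADD45A mRNA was measured by TaqMan qRT-PCR, normalized to ACTB, GAPDH and POLR2A, with bidirectional fitting versus DMSO.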

Read-out in assay [14]: Forkhead box O3 (FOXO3), FOXO3 (gene 2309)
Description: LTEA_HepaRG_FOXO3: Life Technologies and Expression Analysis (LTEA) Assay for Forkhead box O3 (FOXO3) using HepaRG (AID 2283459). The note with it: mRNA level, 48 h; actives raise or lower the signal. Put shortly:
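HepaRG, 48 h post-dose; 8 conc., half-log from 100 uM, 0.5% DMSO, duplicates; serum-free induction medium. Readout: FOXO3 mRNA, TaqMan qRT-PCR, housekeeping-normalized. Bidirectional curve fit vs DMSO baseline.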

Read-out in assay [15]: growth arrest and DNA damage 45 (GADD45B), GADD45B (gene 4616)
Description: LTEA_HepaRG_GADD45B: Life Technologies and Expression Analysis (LTEA) Assay for growth arrest and DNA damage 45 (GADD45B) using HepaRG (AID 2283461). The note with it: mRNA level, 48 h; actives raise or lower the signal. Put shortly:
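Differentiated human HepaRG cells in serum-free induction medium exposed 48 h in duplicate to eight concentrations, top 100 uM, half-log steps, 0.5% DMSO. GADD45B mRNA by TaqMan qRT-PCR, normalized to ACTB, GAPDH, POLR2A; bidirectional fit versus DMSO.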

Read-out in assay [16]: ABC Transporter (ABCC3), ABCC3 (gene 8714)
Description: LTEA_HepaRG_ABCC3: Life Technologies and Expression Analysis (LTEA) Assay for ABC Transporter (ABCC3) using HepaRG (AID 2283462). The note with it: mRNA level, 48 h; actives raise or lower the signal. The essentials: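 Differentiated human HepaRG cells exposed 48 h in serum-free induction medium, 0.5% DMSO vehicle, 8-point half-log series to 100 uM in duplicate. ABCC3 mRNA by qRT-PCR, normalised to ACTB, GAPDH, POLR2A; bidirectional fit vs DMSO.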

Read-out in assay [17]: Cytochrome P450 (CYP1A1), CYP1A1 (gene 1543)
Put plainly: LTEA_HepaRG_CYP1A1: Life Technologies and Expression Analysis (LTEA) Assay for Cytochrome P450 (CYP1A1) using HepaRG (AID 2283454). The note with it: mRNA level, 48 h; actives raise or lower the signal. Put shortly:
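Differentiated human HepaRG cells, after 48 h plating, exposed in duplicate for 48 h in serum-free induction medium to 8 half-log concentrations up to 100 uM in 0.5% DMSO. CYP1A1 mRNA by qRT-PCR, normalized to ACTB/GAPDH/POLR2A; bidirectional fit versus DMSO.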

Read-out in assay [18]: ABC Transporter (ABCB1), ABCB1 (gene 5243)
Put plainly: LTEA_HepaRG_ABCB1: Life Technologies and Expression Analysis (LTEA) Assay for ABC Transporter (ABCB1) using HepaRG (AID 2283460). The settings on record: mRNA level, 48 h; actives raise or lower the signal. The essentials: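 Expression of ABCB1 was quantified by qRT-PCR against three housekeeping genes after human HepaRG cultures received test chemicals for 48 hours. Concentrations spanned eight half-log steps topping at 100 uM in 0.5% DMSO; gain or loss of signal was fitted relative to vehicle.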

Read-out in assay [19]: ABC Transporter (ABCB11), ABCB11 (gene 8647)
Put plainly: LTEA_HepaRG_ABCB11: Life Technologies and Expression Analysis (LTEA) Assay for ABC Transporter (ABCB11) using HepaRG (AID 2283463). The settings on record: mRNA level, 48 h; actives raise or lower the signal. The essentials: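 ABCB11 transcript levels are read by Fluidigm TaqMan qRT-PCR after 48 h chemical treatment of human HepaRG cells. Concentrations span 100 uM downward in half-log steps with 0.5% DMSO; gain or loss is fitted against DMSO controls.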

Several values for one entry are separate records, joined by “and”; a condition that tells them apart may be missing. Equal entries are not always repeated. Activity calls are given as the source filed them. Rule for the calls: active = hit-call score of the fitted dose curve at least 0.9, where 1 is the maximum; inactive = score below 0.9.

For orientation: AC50 means the midpoint of the concentration-response curve, whichever way the signal moves.

Regarding `N#Cc1c(-c2ccc(Cl)cc2)[nH]c(C(F)(F)F)c1Br`, the result in assay [1], in assay [2], in assay [3] and in assay [4] was inactive.

For the molecule `CC(C)(C)c1ccc(O)cc1`, the molecule was classed as inactive in [3], in assay [5], in assay [6], in [7], in assay [8] and in assay [9]. In addition, the outcome in [10], in assay [11], in [12], in [13], in [14] and in [15] was inactive. The molecule was classed as inactive in [16].

With `O=S1(=O)OCC2C(CO1)C1(Cl)C(Cl)=C(Cl)C2(Cl)C1(Cl)Cl` (configuration not stated), the molecule was called inactive in [1] and in assay [2]. Moreover, in assay [3], the concentration at half-maximal activity (AC50) is 1.03 µM (active).

As for `CCCCc1ccc(O)cc1`, the result in assay [1] and in assay [3] was inactive. In addition, the AC50 in assay [2] is 32.2 µM (active).

On to `c1ccc2c(c1)Nc1ccccc1S2`, for which the result in assay [1], in assay [5], in [7], in [9], in assay [10] and in [11] was inactive. The call in [12], in [13], in assay [14], in assay [18] and in [16] was inactive. The half-maximal activity concentration (AC50) is 9.58 µM (active) and 17.3 µM (active) and 12 µM (active) in assay [2]; 2.23 µM (active) and 2.16 µM (active) and 12.2 µM (active) in assay [3]; 67.9 µM (active) in assay [8]; 86.5 µM (active) in assay [17]; 85.3 µM (active) in [15].

Turning to `CCNc1nc(Cl)nc(NC(C)(C)C)n1`, the molecule was called inactive in assay [1], in [3], in assay [5], in assay [6], in assay [7] and in assay [8]. Also, the result in [9], in assay [10], in [11], in assay [12], in assay [4] and in [13] was inactive. For the same molecule, the molecule was called inactive in [14], in [15] and in assay [16]. The figures for the AC50 in assay [2], in assay [17] and in [18] were 1.51 µM (active), 22.7 µM (active) and 7.02 µM (active), respectively.

As to `Nc1ccc(Cl)cc1`, the figures for the half-maximal activity concentration (AC50) in assay [3] and in [17] were 16.5 µM (active) and 28 µM (active), respectively. In addition, the molecule was classed as inactive in assay [5], in assay [6], in assay [7], in assay [8], in [9] and in assay [10]. Moreover, the result in assay [11], in [12], in [13], in assay [14], in assay [18] and in assay [15] was inactive. Also, the outcome in assay [16] and in assay [19] was inactive.

For `Cc1cccc(N)c1`, the molecule was called inactive in [3], in assay [6], in assay [7], in assay [8], in assay [9] and in assay [10]. The outcome in assay [11], in assay [12], in assay [13], in assay [14], in assay [18] and in assay [15] was inactive. In addition, the result in [16] was inactive. Also, the AC50 in assay [17] is 50.2 µM (active).
